In test [1] the target is Lysosomal acid glucosylceramidase (Homo sapiens) (UniProt P04062). As to the kind of experiment: Glucocerebrosidase-p2 (AID 348; in the data active = potency below about 10 µM; note: potency is the fitted concentration of half-maximal effect). Particulars: purified GBA, blue fluorogenic substrate, 40 min. In a few lines: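 Normal human glucocerebrosidase (0.2 nM) with blue fluorogenic substrate (80 uM final) in citrate/phosphate pH 5.9 with 10mM sodium taurocholate, 0.01% tween-20; 40 min RT, NaOH/glycine stop; fluorescence Ex 365/Em 440; AC50 from a titration from 0.6 nM upwards.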
Lysosomal acid glucosylceramidase (Homo sapiens), sequence (P04062 whole entry, looked up): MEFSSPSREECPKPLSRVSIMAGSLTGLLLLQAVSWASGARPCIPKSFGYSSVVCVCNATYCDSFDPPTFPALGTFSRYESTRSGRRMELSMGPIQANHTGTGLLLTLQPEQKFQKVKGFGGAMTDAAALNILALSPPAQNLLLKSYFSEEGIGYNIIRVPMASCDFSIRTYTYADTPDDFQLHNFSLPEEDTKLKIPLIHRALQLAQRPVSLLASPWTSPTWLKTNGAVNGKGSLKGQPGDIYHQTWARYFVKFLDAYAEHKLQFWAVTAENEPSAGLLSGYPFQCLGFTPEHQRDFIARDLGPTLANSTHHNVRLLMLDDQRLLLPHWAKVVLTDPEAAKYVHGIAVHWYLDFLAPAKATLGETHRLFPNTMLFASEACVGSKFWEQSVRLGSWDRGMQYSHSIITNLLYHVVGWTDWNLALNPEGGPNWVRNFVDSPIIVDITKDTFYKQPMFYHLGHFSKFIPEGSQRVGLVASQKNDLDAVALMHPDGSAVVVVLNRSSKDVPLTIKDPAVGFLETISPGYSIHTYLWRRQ

Test [2] can be described thus: AP1 Signaling Pathway (AID 357; active = well fitted curve in either direction with a large enough effect, not every such curve was filed as active; note: % is set by controls: 0 for no effect and ±100 for the full control effect). The following applies: ME-180 AP-1-bla reporter, EGF-induced, beta-lactamase ratio, 5 h; at 7.69 µM (top of the series) unless noted. The procedure, abridged:
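AP-1-bla ME-180 cells with beta-lactamase reporter under AP-1 response element, stimulated with EC50 EGF; compounds titrated, 5 hours at 37 degrees Celsius. CCF4 read at 460/530 nm ratio; positive and negative modulators judged by AC50.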

In test [3] the target is Cytochrome P450 1A2 (Homo sapiens) (UniProt P05177). As to the kind of experiment: p450-cyp1a2 (AID 410; calls by dose curve; note: potency is the fitted concentration of half-maximal effect). The following applies: recombinant CYP1A2, luciferin-ME demethylation, luminescence; series mostly up to 57 µM. The procedure, abridged: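 20nM CYP1A2, 100uM Luciferin-ME (=Km), 100mM KPO4; cpd 10 min RT; +NADPH regen, 60 min RT; stop/detect 20 min; luminescence. Normalized to furafylline 57 uM = full inhibition.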
Cytochrome P450 1A2 (Homo sapiens), sequence (P05177 whole entry, looked up): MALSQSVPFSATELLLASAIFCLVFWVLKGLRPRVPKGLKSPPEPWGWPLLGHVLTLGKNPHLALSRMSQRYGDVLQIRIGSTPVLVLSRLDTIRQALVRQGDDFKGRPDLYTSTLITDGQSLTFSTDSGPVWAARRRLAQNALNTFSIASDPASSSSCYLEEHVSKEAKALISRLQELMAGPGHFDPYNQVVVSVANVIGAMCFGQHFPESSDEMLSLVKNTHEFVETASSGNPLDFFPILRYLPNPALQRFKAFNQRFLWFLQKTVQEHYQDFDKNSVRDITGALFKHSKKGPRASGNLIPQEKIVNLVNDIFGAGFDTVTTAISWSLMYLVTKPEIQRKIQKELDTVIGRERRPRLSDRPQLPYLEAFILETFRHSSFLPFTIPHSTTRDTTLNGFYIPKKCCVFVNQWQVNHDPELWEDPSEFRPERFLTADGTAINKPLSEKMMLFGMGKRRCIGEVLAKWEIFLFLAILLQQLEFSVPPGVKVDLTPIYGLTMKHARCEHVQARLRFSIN

Test [4] can be described thus: NFAT Signaling Pathway (AID 444; active = well fitted curve in either direction with a large enough effect, not every such curve was filed as active;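 note: carbachol stimulus at about its EC50 of 1 µM final; % is set by controls: 0 for no effect and ±100 for the full control effect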). Particulars: Jurkat NFAT-bla M1, carbachol, beta-lactamase ratio, 5 h; at 7.69 µM (top of the series) unless noted. The procedure, abridged: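 Jurkat cells carrying an NFAT-driven β-lactamase reporter and co-transfected muscarinic M1 receptor were treated with compound plus carbachol (1 uM final, an EC50 level) for 5 h at 37 °C. CCF4 loading followed for 1 h at RT; 460/530 nm ratio gave %activity.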

Test [5] deals with Glucocorticoid receptor (Homo sapiens) (UniProt P04150). Put plainly: GR-GFP Redistribution (AID 450;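 active = compounds whose dose series gives a full or clear partial fitted curve of increased nuclear translocation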; note: potency is the fitted concentration of half-maximal effect). Particulars: U2OS GR-GFP nuclear translocation, laser cytometry, 2 h.
Glucocorticoid receptor (Homo sapiens), sequence (P04150 whole entry, looked up): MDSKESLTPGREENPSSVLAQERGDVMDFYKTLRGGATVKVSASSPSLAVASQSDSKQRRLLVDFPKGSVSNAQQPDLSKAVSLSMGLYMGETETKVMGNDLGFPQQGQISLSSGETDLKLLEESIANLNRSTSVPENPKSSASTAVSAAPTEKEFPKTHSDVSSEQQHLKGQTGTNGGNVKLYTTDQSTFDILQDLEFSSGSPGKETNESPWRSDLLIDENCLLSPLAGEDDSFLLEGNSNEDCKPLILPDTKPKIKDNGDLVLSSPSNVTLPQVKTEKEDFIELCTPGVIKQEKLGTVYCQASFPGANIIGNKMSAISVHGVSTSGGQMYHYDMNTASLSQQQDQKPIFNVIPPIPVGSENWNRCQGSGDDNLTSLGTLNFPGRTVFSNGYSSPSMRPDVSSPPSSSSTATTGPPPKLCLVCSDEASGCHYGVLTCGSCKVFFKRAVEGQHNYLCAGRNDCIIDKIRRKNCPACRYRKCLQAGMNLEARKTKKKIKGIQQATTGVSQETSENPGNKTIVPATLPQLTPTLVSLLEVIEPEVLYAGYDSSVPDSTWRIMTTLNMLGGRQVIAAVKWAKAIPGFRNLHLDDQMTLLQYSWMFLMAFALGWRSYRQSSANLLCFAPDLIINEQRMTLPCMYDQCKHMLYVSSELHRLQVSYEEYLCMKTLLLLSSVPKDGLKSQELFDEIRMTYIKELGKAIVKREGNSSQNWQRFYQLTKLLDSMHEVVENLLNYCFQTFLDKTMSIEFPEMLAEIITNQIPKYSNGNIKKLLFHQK
Test [6] has the same target. Put plainly: GR-EFC Redistribution (AID 451; calls by dose curve; note: potency is the fitted concentration of half-maximal effect). The following applies: CHO-K1 GR-EFC translocation, beta-gal luminescence, 2 h. The procedure, abridged:
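CHO-K1 cells stably expressing nuclear-localized β-gal enzyme acceptor and GR fused C-terminally to the enzyme donor fragment; ligand-driven nuclear translocation restores β-gal by complementation. Compounds titrated up to 46 uM final, 2 h at 37 °C; luminescence read.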

Test [7] has as its target 3',5'-cyclic-AMP phosphodiesterase 4B (Homo sapiens) (UniProt Q07343). As to the kind of experiment: qHTS Assay for Inhibitors of PDE-IV (AID 607; active = well fitted activation curve with a large enough effect in the main read-out, with a control signal flat, not every such curve was filed as active; note: % of control where 0% means no effect). The following applies: HEK293 ACTOne CNG channel cells, membrane potential fluorescence; series mostly up to 22.9 µM. In a few lines:
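The readout is membrane depolarisation from a cAMP-sensing CNG channel, detected with a potential dye at ex 535/em 590. Cells were HEK293-derived (endogenous PDE-IV) at 1000 cells/well, titrated up to 22.9 uM final.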
For orientation: In qHTS, concentration-response curves come from the screen itself.

In test [8] the target is Dual specificity protein kinase CLK4 (Homo sapiens) (UniProt Q9HAZ1). As to the kind of experiment: qHTS Assay for Inhibitors of CDC-like Kinase 4 (ADP-Glo Assay) (AID 1771). Note: nearly all actives have a fitted effect of over 70% in size. Note: potency is the fitted concentration of half-maximal effect. Particulars: recombinant CLK4, ADP-Glo luminescence; series mostly up to 80 µM. The procedure, abridged: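 25 nM Clk4, 100 uM RS peptide, 1 uM ATP (final); 2 mM MgCl2, 0.5 mM EGTA, 2.5 mM DTT, 0.01% Triton X-100; 1 hr RT. ADP-Glo readout: ATP depletion 45 min, conversion/luciferase 30 min, luminescence.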
Dual specificity protein kinase CLK4 (Homo sapiens), sequence (Q9HAZ1 whole entry, looked up): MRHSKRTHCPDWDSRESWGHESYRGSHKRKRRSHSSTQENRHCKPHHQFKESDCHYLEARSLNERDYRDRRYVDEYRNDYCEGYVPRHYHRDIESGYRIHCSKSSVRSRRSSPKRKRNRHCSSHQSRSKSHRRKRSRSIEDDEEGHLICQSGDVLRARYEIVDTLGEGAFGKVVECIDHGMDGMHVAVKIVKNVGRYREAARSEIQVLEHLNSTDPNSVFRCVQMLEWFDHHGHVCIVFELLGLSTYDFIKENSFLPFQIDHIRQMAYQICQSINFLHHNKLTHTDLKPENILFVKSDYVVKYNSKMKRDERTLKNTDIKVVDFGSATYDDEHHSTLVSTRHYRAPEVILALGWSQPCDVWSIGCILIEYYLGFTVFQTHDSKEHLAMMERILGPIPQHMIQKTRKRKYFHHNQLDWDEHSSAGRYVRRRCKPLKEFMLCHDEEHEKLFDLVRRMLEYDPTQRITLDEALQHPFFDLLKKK

Test [9] has the same target. Put plainly: qHTS Assay for Inhibitors of CDC-like Kinase 4 (ADP-FP Assay) (AID 1795). Note: nearly all actives have a fitted effect of over 60% in size. Note: potency is the fitted concentration of half-maximal effect. Particulars: Transcreener ADP fluorescence polarization; series mostly up to 50 µM. In a few lines:
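FP readout: Orange Transcreener ADP2 tracer (4 nM) plus ADP antibody, read after 30 min at room temperature. Kinase step: 6.25 nM Clk4, 100 uM RS peptide, 1 uM ATP, pH 7.5, 1 h.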

Test [10] deals with Ubiquitin carboxyl-terminal hydrolase 1 (Homo sapiens) (UniProt O94782). Put plainly: Inhibitors of USP1/UAF1: Pilot qHTS (AID 504865).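 Note: rhodamine fluorescence freed from ubiquitin-rhodamine substrate followed over time; top concentration of the series differs between compounds; % is set by controls: 0 for no effect and ±100 for the full control effect; nearly all actives have a fitted effect of over 35% in size.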 The following applies: purified USP1/UAF1, Ub-rhodamine cleavage fluorescence; series mostly up to 54.9 µM. The procedure, abridged: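 1nM USP1/UAF1 + cpd, 15 min RT; start w/ Ub-Rho 150nM final; kinetic FL 480/540 nm, 6 reads q60 s. Buffer 50mM HEPES pH 7.8, 0.5mM EDTA, 1mM TCEP, 0.01% Tween-20, 0.1 mg/ml BSA.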
Ubiquitin carboxyl-terminal hydrolase 1 (Homo sapiens), sequence (O94782 whole entry, looked up): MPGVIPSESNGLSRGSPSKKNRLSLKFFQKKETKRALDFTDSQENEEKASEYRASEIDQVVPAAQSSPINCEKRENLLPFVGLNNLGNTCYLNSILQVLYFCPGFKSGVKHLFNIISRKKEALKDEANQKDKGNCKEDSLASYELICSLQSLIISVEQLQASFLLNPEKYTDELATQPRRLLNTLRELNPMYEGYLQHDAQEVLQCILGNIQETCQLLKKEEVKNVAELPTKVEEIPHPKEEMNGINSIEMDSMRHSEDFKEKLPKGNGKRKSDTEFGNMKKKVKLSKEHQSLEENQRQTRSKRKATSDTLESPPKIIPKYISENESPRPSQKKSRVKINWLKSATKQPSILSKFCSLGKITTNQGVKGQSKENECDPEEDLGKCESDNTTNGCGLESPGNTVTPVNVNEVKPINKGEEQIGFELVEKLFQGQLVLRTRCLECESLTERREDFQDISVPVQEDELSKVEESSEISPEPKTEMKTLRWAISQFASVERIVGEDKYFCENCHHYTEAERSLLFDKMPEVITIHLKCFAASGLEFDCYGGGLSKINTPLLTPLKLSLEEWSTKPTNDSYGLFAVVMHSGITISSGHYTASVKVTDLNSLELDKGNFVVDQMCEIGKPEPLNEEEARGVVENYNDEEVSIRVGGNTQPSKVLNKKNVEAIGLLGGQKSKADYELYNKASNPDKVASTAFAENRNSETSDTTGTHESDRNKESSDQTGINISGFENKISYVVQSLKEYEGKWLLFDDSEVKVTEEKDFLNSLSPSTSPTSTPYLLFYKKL

Test [11] in a line: Primary qHTS for small molecule stabilizers of the endoplasmic reticulum resident proteome: Secreted ER Calcium Modulated Protein (SERCaMP) assay (AID 1508630). Note: % is set by controls: 0 for no effect and ±100 for the full control effect. The following applies: SH-SY5Y GLuc-SERCaMP (Gaussia luciferase released on ER calcium loss) secretion, thapsigargin, luminescence; series mostly up to 38.4 µM. The procedure, abridged:
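The SH-SY5Y reporter protocol was run at 3 concentrations up to 38.3 uM (primary) or 11 concentrations (follow-up): 16 h compound, 100 nM thapsigargin for 4 h, then extracellular luciferase luminescence.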

For test [12], the target named is Mitogen-activated protein kinase 10 (Mus musculus) (UniProt Q61831). As to the kind of experiment: JNK3 AlphaScreen Assay (AID 530; active = well fitted curve in either direction with a large enough effect, not every such curve was filed as active;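 note: kinase came from lysate of stimulated human HepG2 cells; % is set by controls: 0 for no effect and ±100 for the full control effect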). Particulars: JNK3 lysate, c-Jun phosphorylation; series mostly up to 57.1 µM. The procedure, abridged: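 Biotinylated GST-cJun(1-79) served as substrate for JNK3 in HepG2 lysates stimulated with IL-1beta and TNF-alpha. ATP was 10 uM final, pH 7.6. Ser73 phosphorylation was quantified by AlphaScreen (680 nm excitation).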

Test [13] has as its target Cytochrome P450 3A4 (Homo sapiens) (UniProt P08684). Put plainly: qHTS Assay for Activators of Cytochrome P450 3A4 (AID 885). Note: nearly all actives have a fitted effect of over 65% in size. Particulars: recombinant CYP3A4, Luciferin-PPXE luminescence, 60 min; series mostly up to 57.1 µM. In a few lines: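 Activators are scored by enhanced luminescence from CYP3A4 conversion of luciferin-PPXE (25uM, equal to KM) to luciferin, after 60 min at RT with an NADPH-regenerating system.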

Test [14] can be described thus: Stat Signaling Pathway (AID 446; active = well fitted curve in either direction with a large enough effect, not every such curve was filed as active). Particulars: ME-180 (cervical carcinoma) SIE beta-lactamase reporter, IL-6 stimulated, 5 h; at 7.69 µM (top of the series) unless noted. In a few lines: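 Emission at 460 and 530 nm (excitation 405 nm) reports SIE-controlled beta-lactamase in ME-180 cells. Cells received compound with 40 pM IL-6 for 5 hrs at 37 C; data scaled between 300 pM IL-6 and 125 nM JAK-inhibitor controls.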

The target in test [15] is Cytochrome P450 3A4 (Homo sapiens) (UniProt P08684). Put plainly: qHTS Assay for Inhibitors and Substrates of Cytochrome P450 3A4 (AID 884). Note: potency is the fitted concentration of half-maximal effect; nearly all actives have a fitted effect of over 50% in size. Particulars: recombinant CYP3A4, Luciferin-PPXE luminescence; series mostly up to 57.1 µM. In a few lines: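 Luminescent readout of luciferin produced by CYP3A4 (20 nM) dealkylation of Luciferin-PPXE, 25 uM (its KM). NADPH-driven reaction ran 60 min at RT after 10 min compound preincubation; data scaled to 57 uM ketoconazole as 100% inhibition.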
Cytochrome P450 3A4 (Homo sapiens), sequence (P08684 whole entry, looked up): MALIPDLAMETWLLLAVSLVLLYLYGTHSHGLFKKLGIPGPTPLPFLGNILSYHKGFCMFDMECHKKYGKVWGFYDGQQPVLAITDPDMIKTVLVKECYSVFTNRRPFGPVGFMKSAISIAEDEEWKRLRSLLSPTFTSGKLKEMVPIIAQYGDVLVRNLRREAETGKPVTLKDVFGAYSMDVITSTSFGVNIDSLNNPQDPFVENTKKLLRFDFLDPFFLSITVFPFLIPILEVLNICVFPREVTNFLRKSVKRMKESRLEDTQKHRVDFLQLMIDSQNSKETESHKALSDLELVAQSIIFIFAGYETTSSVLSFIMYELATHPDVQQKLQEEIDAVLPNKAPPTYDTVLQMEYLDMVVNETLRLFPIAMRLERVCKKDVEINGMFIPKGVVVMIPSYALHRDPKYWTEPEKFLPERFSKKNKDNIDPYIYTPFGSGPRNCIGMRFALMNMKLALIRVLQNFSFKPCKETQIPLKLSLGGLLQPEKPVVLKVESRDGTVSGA

The target in test [16] is Cytochrome P450 2C9 (Homo sapiens) (UniProt P11712). As to the kind of experiment: qHTS Assay for Inhibitors and Substrates of Cytochrome P450 2C9 (AID 883). Note: % is set by controls: 0 for no effect and ±100 for the full control effect; nearly all actives have a fitted effect of over 60% in size. Particulars: recombinant CYP2C9, luciferin-H luminescence, 60 min; series mostly up to 57.1 µM. In a few lines: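 Human CYP2C9 (10nM) hydroxylated Luciferin-H (100uM, at its KM) to luciferin in 25mM KPO4. Compound was preincubated 10 min at 37C, then NADPH regeneration started a 60 min reaction at 37C. Luminescence was read after detection reagent, normalized to 57uM sulphaphenazole.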
Cytochrome P450 2C9 (Homo sapiens), sequence (P11712 whole entry, looked up): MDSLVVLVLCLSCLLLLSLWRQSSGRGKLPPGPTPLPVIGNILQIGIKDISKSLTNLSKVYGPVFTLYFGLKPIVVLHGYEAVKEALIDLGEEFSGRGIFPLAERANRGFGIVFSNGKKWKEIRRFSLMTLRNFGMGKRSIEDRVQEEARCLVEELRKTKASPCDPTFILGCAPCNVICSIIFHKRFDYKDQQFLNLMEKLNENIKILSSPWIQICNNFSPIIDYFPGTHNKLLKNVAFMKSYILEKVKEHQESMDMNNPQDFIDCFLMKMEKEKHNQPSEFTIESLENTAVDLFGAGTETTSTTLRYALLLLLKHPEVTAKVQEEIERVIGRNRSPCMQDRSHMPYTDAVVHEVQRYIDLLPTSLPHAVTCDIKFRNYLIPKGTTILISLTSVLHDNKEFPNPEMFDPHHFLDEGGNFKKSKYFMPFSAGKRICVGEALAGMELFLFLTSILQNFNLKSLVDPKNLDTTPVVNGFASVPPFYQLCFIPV

Unmarked numbers belong to inactive results. Records with an inconclusive call do not appear. Calls of active or inactive are those of the source. Unless noted, calls come from the whole dose curve; as a rule, active = well fitted curve in the direction sought with a large enough effect; inconclusive = small, poorly fitted or top-dose-only effect, or another doubt; inactive = no such curve, though single readings can be large; an effect the other way counts as inactive or inconclusive. Some results are limits rather than exact numbers.

3',5'-cyclic-AMP phosphodiesterase 4B (Homo sapiens), sequence (Q07343 whole entry, looked up): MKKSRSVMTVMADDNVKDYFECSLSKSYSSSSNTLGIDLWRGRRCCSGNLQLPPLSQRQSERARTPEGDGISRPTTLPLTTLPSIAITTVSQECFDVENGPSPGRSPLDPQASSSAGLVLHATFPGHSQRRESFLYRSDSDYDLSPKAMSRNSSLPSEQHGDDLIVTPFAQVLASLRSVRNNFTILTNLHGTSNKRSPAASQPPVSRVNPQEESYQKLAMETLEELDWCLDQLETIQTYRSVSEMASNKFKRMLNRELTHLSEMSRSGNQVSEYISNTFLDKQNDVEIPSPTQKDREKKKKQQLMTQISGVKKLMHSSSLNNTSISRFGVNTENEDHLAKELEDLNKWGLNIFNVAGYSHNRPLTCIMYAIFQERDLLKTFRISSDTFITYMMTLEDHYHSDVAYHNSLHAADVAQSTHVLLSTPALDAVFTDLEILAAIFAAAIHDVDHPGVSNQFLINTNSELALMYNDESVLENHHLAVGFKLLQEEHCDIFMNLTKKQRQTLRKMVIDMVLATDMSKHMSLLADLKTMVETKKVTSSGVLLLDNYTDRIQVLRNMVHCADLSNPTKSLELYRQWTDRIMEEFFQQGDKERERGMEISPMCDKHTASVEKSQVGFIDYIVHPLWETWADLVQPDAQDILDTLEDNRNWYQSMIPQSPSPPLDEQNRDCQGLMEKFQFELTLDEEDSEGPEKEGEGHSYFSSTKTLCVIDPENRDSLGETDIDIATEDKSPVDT

In the case of `CN(C)c1ncc2nc(-c3cccs3)c(=O)n(CCc3ccccc3)c2n1`, the Potency in [1] was greater than 11.4 µM; in test [3] it was 5.01 µM (active); in test [5] it was greater than 9.22 µM; in [6], greater than 46 µM. In addition, the activity change, negative = inhibition in test [2] is 14.4%; in [4], 9.39%. The Potency entry in test [7], in [8], in test [9] and in [10] was “inactive” each time. In test [11], the outcome was inactive.

In the case of `COc1ccc(Oc2ncc3nc(-c4ccc(F)cc4)c(=O)n(Cc4cccs4)c3n2)cc1`, the Potency in test [1] is greater than 11.4 µM; in test [3], 5.01 µM (active); in test [5], greater than 9.22 µM; in test [6], greater than 46 µM. Also, in test [4], the activity change, negative = inhibition is -29.2%. Besides, the Potency entry in test [12], in [7], in [13], in [8], in test [9] and in test [10] was “inactive” each time. Further, the outcome in test [11] was inactive.

Turning to `FC(F)(F)c1ccccc1-c1cncnc1NCc1cccs1`, the Potency was greater than 11.4 µM in test [1]; 20 µM (active) in [3]; greater than 46 µM in test [5]; greater than 46 µM in test [6]; 0.251 µM (active) in test [15]. In addition, the activity change, negative = inhibition in [2] is 10.5%. Further, the activity, negative = inhibition in test [14] is -1.4%. Besides, the Potency entry in test [12], in test [13], in [8], in test [9] and in test [10] was “inactive” throughout. The outcome in test [11] was inactive.

As to `CN(Cc1ccco1)c1cc(-c2cccc(C#N)c2)ncn1`, the Potency was greater than 11.4 µM in [1]; 0.794 µM (active) in test [3]; greater than 46 µM in test [5]; greater than 46 µM in [6]; 28.2 µM (active) in [8]. The activity change, negative = inhibition in [2] is -7.22%; in test [4], 11.4%; in [16], 12.3% [at 2.29 µM]. The activity, negative = inhibition in [14] is 8.43%. The Potency result in test [12], in [7] and in test [10] was “inactive” in each case. The outcome in test [11] was inactive.

For `Cc1noc(C)c1-c1ccc2ncnc(Nc3ccccc3)c2c1`, the Potency in test [1] was greater than 11.4 µM; in test [5], greater than 46 µM; in test [6], greater than 46 µM; in test [8] it was 7.94 µM (active); in test [9], 10 µM (active). Besides, in test [2], the activity change, negative = inhibition is -6.37%. Further, the Potency entry in [12], in test [7] and in [10] was “inactive” in each case. Moreover, the outcome in test [11] was inactive.

For `COc1ccc(-c2nc3cnc(N(C)C)nc3n(Cc3cccs3)c2=O)cc1`, the Potency in test [1] is greater than 11.4 µM; in test [3] it was 1.58 µM (active); in test [5] it was greater than 9.22 µM; in test [6], greater than 46 µM. Also, the activity change, negative = inhibition in test [2] is 17.1%. Moreover, the Potency result in test [13], in test [8], in test [9] and in test [10] was “inactive” throughout. For the same compound, in [11], the result was inactive.

As for `COc1ccc(CNc2nc(-c3ccc(N(C)C)cc3)nc3ccccc23)c(OC)c1`, the Potency is greater than 11.4 µM in test [1], greater than 46 µM in [5] and greater than 46 µM in [6]. Besides, the activity change, negative = inhibition in [2] is 5.6%. In addition, the activity, negative = inhibition in test [14] was 23.2%. Besides, the Potency result in [12], in [7], in test [13], in test [8], in test [9] and in [10] was “inactive” in each case. In addition, the outcome in [11] was inactive.

Values taken from PubChem BioAssay (NCATS).
